# According to PubChem BioAssay:
# Test system: not listed separately
# Experiment: small molecules captured by biotinylated probe aFGF10 – biochemical, small-molecule microarray, fluorescence 635/667, stem cell growth factor project, primary screen (AID 1071);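 further: score merges 667 nm spot intensity and signal to noise from triplicate slides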
# Details: higher = more signal
row,Compound,composite z-score
1,Cc1ccc(S[C@]2(C(=O)O)CC(=O)N(Cc3ccccc3Cl)[C@@H]2c2ccc(CO)cc2I)cc1,0.107
2,COCCCNC(=O)[C@@]1(Sc2ccc(C)cc2)CC(=O)N(C2CCCCC2)[C@@H]1c1ccc(CO)cc1,0.0381
3,COCC1=C2[C@@H](CCc3ccccc3)OB(O)C[C@@H]2[C@@H]2C(=O)C=CC(=O)[C@@H]2C1,0.328
4,COc1ccc([Si](C)(C)[C@@H]2[C@@H](CCn3cc([C@H](O)c4ccccc4)nn3)O[C@]3(C(=O)N(Cc4ccc(N5CCC5=O)cc4)c4ccccc43)[C@H]2C)cc1,-0.127
5,CCOc1cc(C(O)C2C=CC3C(=O)N(C)C(=O)C3N2Nc2ccccc2)ccc1O (stereo unspecified),0.305
6,C=C(C(=O)CC[C@@H](OC(C)=O)c1ccc(CO)o1)C(C)C,0.114
7,CC(=O)NCCCC[C@@H]1NC(=O)[C@@H]2C[C@H](C(=O)NCCCC[N+](C)(C)C)[C@H](c3ccc(O)cc3)N2C1=O,0.88
8,CCOC(=O)C1CCCCN1 (stereo unspecified),0.989
9,C=CCOC(=O)[C@H]1[C@@H]2C(=O)O[C@@H](c3ccccc3)[C@@H](c3ccccc3)N2[C@@H](c2ccc(OCCOC(=O)[C@@H]3C[C@@H]4C(=O)N[C@@H](CCCCN(C)C)C(=O)N4[C@@H]3c3ccc(O)cc3)cc2)[C@]12C(=O)Nc1ccccc12,0.389
10,CCCC[C@@H]1C[C@H]1[C@@H](NC(=O)c1cccs1)c1ccc(C(F)(F)F)cc1,-0.618

# Target: Neurogenic locus notch homolog protein 2 (Homo sapiens) (UniProt Q04721)
# Experiment: small molecules binding Notch2 protein – biochemical, small-molecule microarray, 635 nm fluorescence, stem cell growth factors, primary screen (AID 1073)
# Details: higher = more signal
# Neurogenic locus notch homolog protein 2 (Homo sapiens), sequence (Q04721 whole entry, looked up): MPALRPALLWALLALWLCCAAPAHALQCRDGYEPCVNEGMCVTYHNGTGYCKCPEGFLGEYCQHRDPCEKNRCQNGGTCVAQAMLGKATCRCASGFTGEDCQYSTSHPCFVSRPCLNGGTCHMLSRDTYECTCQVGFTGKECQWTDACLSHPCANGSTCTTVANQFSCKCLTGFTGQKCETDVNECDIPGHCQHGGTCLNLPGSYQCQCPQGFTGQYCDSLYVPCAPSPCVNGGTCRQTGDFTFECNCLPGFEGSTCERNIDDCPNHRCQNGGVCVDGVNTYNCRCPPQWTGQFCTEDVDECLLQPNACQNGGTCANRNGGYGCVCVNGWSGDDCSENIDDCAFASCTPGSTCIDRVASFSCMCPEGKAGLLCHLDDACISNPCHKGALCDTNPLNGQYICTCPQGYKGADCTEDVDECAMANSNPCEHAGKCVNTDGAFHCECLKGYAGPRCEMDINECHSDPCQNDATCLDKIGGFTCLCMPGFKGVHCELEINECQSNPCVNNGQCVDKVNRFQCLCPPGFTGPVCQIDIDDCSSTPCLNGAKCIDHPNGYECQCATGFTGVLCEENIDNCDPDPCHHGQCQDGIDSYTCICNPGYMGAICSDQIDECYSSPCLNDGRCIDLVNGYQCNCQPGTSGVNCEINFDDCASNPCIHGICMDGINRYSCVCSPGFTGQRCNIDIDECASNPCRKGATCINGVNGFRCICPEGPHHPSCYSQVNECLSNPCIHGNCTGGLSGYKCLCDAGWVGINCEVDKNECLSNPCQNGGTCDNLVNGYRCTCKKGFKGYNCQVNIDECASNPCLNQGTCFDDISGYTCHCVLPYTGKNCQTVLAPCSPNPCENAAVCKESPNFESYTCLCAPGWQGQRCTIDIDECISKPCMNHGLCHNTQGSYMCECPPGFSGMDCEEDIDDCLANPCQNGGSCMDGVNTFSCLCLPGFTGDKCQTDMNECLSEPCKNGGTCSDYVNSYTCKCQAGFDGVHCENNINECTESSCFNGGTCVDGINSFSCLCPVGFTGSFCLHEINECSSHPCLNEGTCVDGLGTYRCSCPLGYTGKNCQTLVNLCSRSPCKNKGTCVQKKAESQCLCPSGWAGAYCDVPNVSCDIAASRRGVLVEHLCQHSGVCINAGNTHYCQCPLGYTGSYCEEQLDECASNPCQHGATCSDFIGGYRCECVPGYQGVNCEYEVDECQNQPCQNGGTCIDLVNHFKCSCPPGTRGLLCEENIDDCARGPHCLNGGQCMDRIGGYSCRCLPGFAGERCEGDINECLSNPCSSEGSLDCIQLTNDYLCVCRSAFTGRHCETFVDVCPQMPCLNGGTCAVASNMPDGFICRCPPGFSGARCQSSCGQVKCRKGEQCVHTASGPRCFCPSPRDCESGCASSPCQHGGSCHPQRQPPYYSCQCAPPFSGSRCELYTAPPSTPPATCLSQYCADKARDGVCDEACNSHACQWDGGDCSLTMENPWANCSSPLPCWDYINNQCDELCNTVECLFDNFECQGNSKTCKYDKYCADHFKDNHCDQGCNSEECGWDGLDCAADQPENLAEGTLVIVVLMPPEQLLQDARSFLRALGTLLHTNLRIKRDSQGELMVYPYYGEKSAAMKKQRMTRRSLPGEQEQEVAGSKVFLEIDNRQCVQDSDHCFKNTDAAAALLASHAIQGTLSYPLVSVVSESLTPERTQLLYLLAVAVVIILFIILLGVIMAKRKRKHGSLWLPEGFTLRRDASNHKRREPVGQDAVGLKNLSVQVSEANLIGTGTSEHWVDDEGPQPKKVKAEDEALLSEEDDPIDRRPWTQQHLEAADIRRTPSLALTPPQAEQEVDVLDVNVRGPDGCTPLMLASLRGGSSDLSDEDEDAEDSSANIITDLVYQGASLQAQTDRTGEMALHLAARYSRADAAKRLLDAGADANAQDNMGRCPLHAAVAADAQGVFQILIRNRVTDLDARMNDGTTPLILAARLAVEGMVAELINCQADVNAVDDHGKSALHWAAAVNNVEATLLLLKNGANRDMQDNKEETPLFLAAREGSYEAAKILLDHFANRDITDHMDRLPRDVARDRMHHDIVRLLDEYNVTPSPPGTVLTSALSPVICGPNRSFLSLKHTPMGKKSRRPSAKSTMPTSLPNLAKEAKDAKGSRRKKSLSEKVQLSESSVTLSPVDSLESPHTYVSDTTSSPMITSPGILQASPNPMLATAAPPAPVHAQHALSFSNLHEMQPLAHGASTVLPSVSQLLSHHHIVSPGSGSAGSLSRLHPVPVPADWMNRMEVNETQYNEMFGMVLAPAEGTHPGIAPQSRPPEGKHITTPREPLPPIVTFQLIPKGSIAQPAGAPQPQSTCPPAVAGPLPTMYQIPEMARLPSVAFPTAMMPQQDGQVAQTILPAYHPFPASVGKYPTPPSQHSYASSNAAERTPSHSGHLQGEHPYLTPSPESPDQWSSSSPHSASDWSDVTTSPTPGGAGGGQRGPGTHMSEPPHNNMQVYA
row,Compound,composite z-score
1,[N-]=[N+]=Nc1ccccc1[C@H]1OC(c2ccc(OCCCO)cc2)=N[C@@]1(Cc1ccccc1)C(=O)N1CCCCC1,1.63
2,CCCNC(=O)[C@@]1(c2ccc([N+](=O)[O-])cc2)CC(=O)N(C2CCCCC2)[C@@H]1c1ccc(CO)cc1,1.03
3,CN1C(=O)C2C=CC(C(O)c3ccccn3)N(N(c3ccccc3)c3ccccc3)C2C1=O (stereo unspecified),0.594
4,COCCOC(=O)N1C(=O)[C@@]2(c3cc(C#CC4=CCCCC4)ccc31)[C@H](c1ccc(O)cc1)N1[C@H](c3ccccc3)[C@H](c3ccccc3)OC(=O)[C@H]1[C@@H]2C(=O)N1CCN(c2ncccn2)CC1,-1.58
5,C[N+](C)(C)CCCCCCNC(=O)[C@H]1C[C@H]2C(=O)N[C@@H](Cc3ccccc3)C(=O)N2[C@H]1c1ccc(O)cc1,0.224
6,O=C1NC(=O)C2C1C=CC(C(O)c1cccc3ccccc13)N2Nc1ccc(Cl)cc1Cl (stereo unspecified),1.49
7,COC(=O)[C@@]1(Cc2ccc(F)cc2)[C@H]2c3cc(C(=O)N4CCCC4)n(CCc4ccc(O)c(O)c4)c3C[C@H]2CN1C(=O)c1ccccc1,1.38
8,O=C(CS)NCCCCCCNC(=O)[C@H]1C[C@H]2C(=O)N[C@@H](Cc3ccccc3)C(=O)N2[C@H]1c1ccc(O)cc1,0.51
9,C#CCN([C@@H](Cc1ccc(O)cc1)C(=O)OC)[C@@H](/C=C/C1CC1)[C@H](O)Cc1ccccc1,-0.791
10,CCOC(=O)c1ccc(NC(=O)O[C@H]2[C@H](OC(=O)Nc3ccc4c(c3)OCO4)[C@@H](OC(=O)Nc3ccc4c(c3)OCO4)[C@@H](OC)O[C@@H]2CO)cc1,1.39
11,O=c1n(-c2ccccc2)c(=O)n2n1CC(COc1ccccc1)=C([C@H](O)CCc1ccccc1)[C@@H]2CO,0.094
12,COc1ccc([Si](C)(C)[C@@H]2[C@@H](CC(=O)N3Cc4ccccc4C[C@H]3CO)O[C@]3(C(=O)N(Cc4cccc(N5C(=O)c6cccc7cccc5c67)c4)c4ccccc43)[C@H]2C)cc1,0.973
13,CN(C)C(=O)[C@]1(CCS(=O)(=O)c2ccccc2)N=C(c2ccc(OCCCO)cc2)O[C@@H]1c1ccccc1N=[N+]=[N-],1.59
14,COC(=O)[C@@]1(Cc2ccc(OC)cc2)[C@H]2c3cc(C(=O)N4CCCC4)n(Cc4c(-c5ccccc5)noc4C)c3C[C@H]2CN1C(=O)c1ccccc1,1.71
15,O=C1O[C@H](c2ccccc2)[C@H](c2ccccc2)N2[C@H]1[C@@H](C(=O)O)[C@]1(C(=O)Nc3ccc(C#CC4=CCCCC4)cc31)[C@H]2c1ccc(O)cc1,0.769
16,COc1cc2c(cc1OC)CN(C(=O)[C@@H]1[C@H]3C(=O)O[C@H](c4ccccc4)[C@H](c4ccccc4)N3[C@H](c3ccc(OCCO)cc3)[C@@]13C(=O)Nc1ccccc13)CC2,1.16
17,COC(=O)[C@@]1(Cc2ccccc2)[C@H]2c3cc(C(=O)N(C)C)n(CCN4CNCC4=O)c3C[C@H]2CN1C(=O)c1ccccc1,-0.0763
18,CN(C)c1ccc(C(O)C2C=CC3C(=O)N(c4ccccc4)C(=O)C3N2Nc2ccc([N+](=O)[O-])cc2)cc1 (stereo unspecified),1.52

row,Compound,composite z-score
1,C=C(C)c1cc2c(c(CCCCCC)n1)[Si](C(C)C)(C(C)C)OC2,-1.03
2,O=C1O[C@@H](c2ccccc2)[C@@H](c2ccccc2)N2[C@@H](c3ccc(O)cc3)[C@]3(C(=O)Nc4ccc(C#CC5(O)CCCCCC5)cc43)[C@@H](C(=O)NC[C@H](O)c3ccccc3)[C@H]12,-0.226
3,COCCCNC(=O)[C@@]1(Cc2ccccc2N=[N+]=[N-])N=C(c2ccc(OCCCO)cc2)O[C@H]1c1ccccc1,0.629
4,O=C1O[C@H](c2ccccc2)[C@H](c2ccccc2)N2[C@H]1[C@@H](C(=O)Nc1nc3ccccc3s1)[C@]1(C(=O)Nc3ccc(C#CCCO)cc31)[C@H]2c1ccc(O)cc1,0.947
5,COC(=O)[C@@]1(Cc2ccccc2)[C@H]2c3cc(C(=O)N(C)C)n(CCc4ccc(O)c(OC)c4)c3C[C@H]2CN1C(=O)c1ccccc1,0.749
6,O=C1OCC=C[C@H]2OC34C=CCN(c5ccc(Cl)cc5)C(=O)[C@H]3N(CCO)C(=O)[C@@H]4[C@@H]12 (stereo partly specified),-1.09
7,CC(C)Cc1ccc(CN2CC[C@@H](NC(=O)Nc3ccccc3)C2)cc1,-0.3
8,C=CCC(OC(C)=O)[C@@H]1[C@@H](N(Cc2cc3ccccc3o2)C(=O)c2ccc(-c3ccccc3)cc2)c2cc(OCCCO)ccc2N1C(=O)c1ccc2ccccc2c1 (stereo partly specified),0.251
9,Cc1ccc(S[C@]2(C(=O)O)CC(=O)N(Cc3ccccc3Cl)[C@@H]2c2ccc(CO)cc2I)cc1,-0.442
10,COCCCNC(=O)[C@@]1(Sc2ccc(C)cc2)CC(=O)N(C2CCCCC2)[C@@H]1c1ccc(CO)cc1,-0.957
11,COCC1=C2[C@@H](CCc3ccccc3)OB(O)C[C@@H]2[C@@H]2C(=O)C=CC(=O)[C@@H]2C1,0.386
12,COc1ccc([Si](C)(C)[C@@H]2[C@@H](CCn3cc([C@H](O)c4ccccc4)nn3)O[C@]3(C(=O)N(Cc4ccc(N5CCC5=O)cc4)c4ccccc43)[C@H]2C)cc1,-0.564
13,CCOc1cc(C(O)C2C=CC3C(=O)N(C)C(=O)C3N2Nc2ccccc2)ccc1O (stereo unspecified),1.46
14,C=C(C(=O)CC[C@@H](OC(C)=O)c1ccc(CO)o1)C(C)C,0.17
15,CC(=O)NCCCC[C@@H]1NC(=O)[C@@H]2C[C@H](C(=O)NCCCC[N+](C)(C)C)[C@H](c3ccc(O)cc3)N2C1=O,-0.188
16,CCOC(=O)C1CCCCN1 (stereo unspecified),0.931
17,C=CCOC(=O)[C@H]1[C@@H]2C(=O)O[C@@H](c3ccccc3)[C@@H](c3ccccc3)N2[C@@H](c2ccc(OCCOC(=O)[C@@H]3C[C@@H]4C(=O)N[C@@H](CCCCN(C)C)C(=O)N4[C@@H]3c3ccc(O)cc3)cc2)[C@]12C(=O)Nc1ccccc12,0.69
18,CCCC[C@@H]1C[C@H]1[C@@H](NC(=O)c1cccs1)c1ccc(C(F)(F)F)cc1,-0.845
